Data reported in the supplement of paper PMC6089552.
About 300 (9.4%) of roughly 3,200 compounds showed activity. This is one part of a sample in which actives are shown more often than they occur.

Tested on: A673/TR/shEF
Assay: cell viability (LOESS-normalised, relative to median of negative controls) (log2 ratio); higher = more viable cells (less compound effect), active = hit call of the paper (over 3 MAD below the median)
Conditions: treatment time: 72 h
Summary of the method: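 For three days, A673/TR/shEF Ewing sarcoma cells in 384-well plates (1,500 per well) were treated with library compounds at two or more concentrations or with DMSO controls, after doxycycline had been added or withheld 24 h beforehand to induce EWS-FLI1 shRNA knockdown. Viability was read by CellTiter-Glo luminescence on an Envision reader. The data were LOESS-corrected per plate, divided by the median of negative controls and log2-transformed.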

[1] = 0.25 µM, library screen: screen1, EWS-FLI1 expression: high (no doxycycline)
[2] = 0.25 µM, library screen: screen1, EWS-FLI1 expression: low (doxycycline-induced shRNA knockdown)
[3] = 2.5 µM, library screen: screen1, EWS-FLI1 expression: high (no doxycycline)
[4] = 2.5 µM, library screen: screen1, EWS-FLI1 expression: low (doxycycline-induced shRNA knockdown)
[5] = 0.25 µM, library screen: screen2, EWS-FLI1 expression: high (no doxycycline)
[6] = 0.25 µM, library screen: screen2, EWS-FLI1 expression: low (doxycycline-induced shRNA knockdown)
[7] = 2.5 µM, library screen: screen2, EWS-FLI1 expression: high (no doxycycline)
[8] = 2.5 µM, library screen: screen2, EWS-FLI1 expression: low (doxycycline-induced shRNA knockdown)

Measured: cell viability (log2)

COc1ccc(C(=O)C=Cc2ccccc2)cc1
inactive: [1] 0.0817 | [2] 0.0563 | [3] 0.0612 | [4] 0.0356

CC(C)=CC1C(CO)C1(C)C (stereo not drawn)
inactive: [1] 0.105 | [2] 0.00359 | [3] 0.117 | [4] 0.123

CCOC(=O)c1sc(C)c2c(=O)n(C3CCCCC3)cnc12
inactive: [1] 0.0769 | [2] 0.0757 | [3] 0.067 | [4] -0.0142

Cc1ccc(S(=O)(=O)/C=C/C#N)cc1
active: [3] -0.841 | [7] -0.102 | 25 µM, library screen: screen1, EWS-FLI1 expression: high (no doxycycline) -3.58 | 25 µM, library screen: screen1, EWS-FLI1 expression: low (doxycycline-induced shRNA knockdown) -2.12
inactive: 0.025 µM, library screen: screen1, EWS-FLI1 expression: high (no doxycycline) 0.231 | 0.025 µM, library screen: screen1, EWS-FLI1 expression: low (doxycycline-induced shRNA knockdown) -0.0315 | [1] 0.131 | [2] 0.0518 | [5] 0.14 | [6] -0.0223 | [4] -0.123 | [8] 0.0315

CC(C)(C)c1ccc(S(=O)(=O)/C=C/C#N)cc1
active: [7] -0.121
inactive: [5] 0.205 | [6] 0.163 | [8] 0.0273

C[C@@H](Oc1ccccc1)C(=O)N[C@@H]1C(=O)N2[C@@H]1SC(C)(C)[C@@H]2C(=O)O
inactive: [1] 0.0816 | [2] 0.0301 | [3] 0.188 | [4] 0.189

CC1=C[C@@H]2[C@@H](CC1)[C@](C)(O)CC[C@H]2C(C)C
inactive: [1] 0.0888 | [2] 0.0211 | [3] 0.101 | [4] 0.102

C=C1C2CC[C@@]3(C)[C@H](c4ccoc4)OC(=O)C[C@]13O[C@H]1C[C@H](OC(C)=O)C(C)(C)[C@H](CC(=O)OC)[C@@]21C
inactive: [1] 0.122 | [2] 0.0225 | [3] 0.146 | [4] 0.192

Cc1onc(-c2c(Cl)cccc2Cl)c1C(=O)Nc1ccc(Br)cc1F
inactive: [1] 0.112 | [2] 0.103 | [3] 0.116 | [4] 0.0234

O=C(/C=C/c1ccc(O)c(O)c1)OCCc1ccccc1
inactive: [5] 0.197 | [6] 0.0712 | [8] 0.0968
active: [7] -0.129

O=C(/C=C/c1ccc(O)c(O)c1)O[C@H](Cc1ccc(O)c(O)c1)C(=O)O
inactive: [1] 0.0508 | [2] 0.0752 | [3] 0.0833 | [4] 0.158

O=C(O)/C=C/c1ccc(O)c(O)c1
inactive: [1] 0.082 | [2] -0.0191 | [5] 0.181 | [6] 0.126 | [3] 0.109 | [4] 0.0871 | [7] 0.0522 | [8] 0.0284

N[C@@H](CSCSC[C@H](N)C(=O)O)C(=O)O
inactive: [1] 0.0746 | [2] 0.0305 | [3] 0.129 | [4] 0.147

N#Cc1c(-c2ccc(Br)cc2)cc(-c2ccc3c(c2)OCO3)c(C#N)c1N
inactive: [1] 0.0622 | [2] 0.109 | [3] 0.154 | [4] 0.0524

CCCc1occc(=O)c1C=CO
inactive: [1] -0.0143 | [2] 0.0143 | [3] 0.203 | [4] 0.0516

Nc1ccc(S(=O)(=O)Nc2ccnn2-c2ccccc2)cc1
inactive: [1] 0.0545 | [2] -0.0171 | [5] 0.053 | [6] 0.048 | [3] 0.14 | [4] 0.0403
active: [7] -0.179 | [8] -0.12

Nc1ccc(S(=O)(=O)Nc2ccccn2)cc1
inactive: [1] 0.0477 | [2] 0.097 | [3] 0.18 | [4] 0.163

Nc1ccc(S(=O)(=O)Nc2ncccn2)cc1
inactive: 0.103 µM, library screen: screen3, EWS-FLI1 expression: high (no doxycycline) 0.169 | 0.103 µM, library screen: screen3, EWS-FLI1 expression: low (doxycycline-induced shRNA knockdown) 0.0541 | [1] 0.0966 | [2] 0.142 | 0.308 µM, library screen: screen3, EWS-FLI1 expression: high (no doxycycline) 0.163 | 0.308 µM, library screen: screen3, EWS-FLI1 expression: low (doxycycline-induced shRNA knockdown) 0.0301 | 0.926 µM, library screen: screen3, EWS-FLI1 expression: high (no doxycycline) 0.117 | 0.926 µM, library screen: screen3, EWS-FLI1 expression: low (doxycycline-induced shRNA knockdown) 0.108 | [3] 0.146 | [4] 0.202 | 2.8 µM, library screen: screen3, EWS-FLI1 expression: high (no doxycycline) 0.14 | 2.8 µM, library screen: screen3, EWS-FLI1 expression: low (doxycycline-induced shRNA knockdown) 0.0823 | 8.3 µM, library screen: screen3, EWS-FLI1 expression: high (no doxycycline) 0.0532 | 8.3 µM, library screen: screen3, EWS-FLI1 expression: low (doxycycline-induced shRNA knockdown) 0.0153 | 25 µM, library screen: screen3, EWS-FLI1 expression: high (no doxycycline) 0.0911 | 25 µM, library screen: screen3, EWS-FLI1 expression: low (doxycycline-induced shRNA knockdown) 0.15

COC(=O)C[C@H]1C(C)(C)C(=O)[C@@H]2CC3C4=CC(=O)O[C@@H](c5ccoc5)[C@]4(C)CC[C@@H]3[C@@]1(C)C2=O (stereo partly drawn)
inactive: [1] 0.00456 | [2] 0.0839 | [3] 0.0543 | [4] 0.0477

COc1ccc2c(c1)O[C@@H]1c3ccc(OC)cc3OC[C@H]21
inactive: [1] 0.0429 | [2] 0.176 | [3] 0.0512 | [4] 0.136

C[C@H]1O[C@@H](O[C@H]2[C@@H](O)C[C@H](O[C@H]3[C@@H](O)C[C@H](O[C@H]4CC[C@@]5(C)[C@H](CC[C@@H]6[C@@H]5CC[C@]5(C)[C@@H](C7=CC(=O)OC7)CC[C@]65O)C4)O[C@@H]3C)O[C@@H]2C)C[C@H](O)[C@@H]1O
active: [1] -2.45 | [2] -2.04 | [3] -3.94 | [4] -4.23

C[C@]12CC[C@H](O)C[C@H]1C[C@@H]1OC13C2[C@H](O)C(=O)[C@]1(C)[C@@H](C2=CC(=O)OC2)CC[C@]31O (stereo partly drawn)
inactive: [1] 0.026 | [2] -0.0692 | [3] 0.111 | [4] -0.106

C[C@H]1O[C@@H](O[C@H]2[C@@H](O)C[C@H](O[C@H]3[C@@H](O)C[C@H](O[C@H]4CC[C@@]5(C)[C@H](CC[C@@H]6[C@@H]5C[C@@H](O)[C@]5(C)[C@@H](C7=CC(=O)OC7)CC[C@]65O)C4)O[C@@H]3C)O[C@@H]2C)C[C@H](O)[C@@H]1O
inactive: [1] -0.0229 | [2] -0.153
active: [3] -2.32 | [4] -1.91

CC(=O)N[C@@H]1[C@@H](O)[C@H](O)[C@@H](CO)O[C@H]1O
inactive: [1] 0.0385 | [2] 0.0648 | [3] 0.0809 | [4] 0.0429

CC(C)CC1NC(=O)C(Cc2ccccc2)NC(=O)C(CCN)NC(=O)C(NC(=O)C(CCN)NC(=O)C(CCO)NC(=O)C(CCN)NC=O)CCNC(=O)C(CCO)NC(=O)C(CCN)NC(=O)C(CCN)NC1=O.COc1cc(Cc2cnc(N)nc2N)cc(OC)c1OC (stereo not drawn)
inactive: [1] 0.0686 | [2] 0.0873 | [3] 0.182 | [4] 0.054
